This excerpt belongs to a sample that is enriched for hits.
FECH inh = human FECH heme synthesis enzyme inhibition; purified FECH, Ni-mesoporphyrin absorbance 550 nm; 20,000 compounds, 3.3% hits; AID 1671448; calls only at 10 µM (by protocol); P22830;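 active means enzyme reaction rate more than 3 SD below the solvent-only control wells on the same plate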;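 further: lower slope than DMSO wells means FECH inhibition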
Target sequence (P22830 whole entry, looked up): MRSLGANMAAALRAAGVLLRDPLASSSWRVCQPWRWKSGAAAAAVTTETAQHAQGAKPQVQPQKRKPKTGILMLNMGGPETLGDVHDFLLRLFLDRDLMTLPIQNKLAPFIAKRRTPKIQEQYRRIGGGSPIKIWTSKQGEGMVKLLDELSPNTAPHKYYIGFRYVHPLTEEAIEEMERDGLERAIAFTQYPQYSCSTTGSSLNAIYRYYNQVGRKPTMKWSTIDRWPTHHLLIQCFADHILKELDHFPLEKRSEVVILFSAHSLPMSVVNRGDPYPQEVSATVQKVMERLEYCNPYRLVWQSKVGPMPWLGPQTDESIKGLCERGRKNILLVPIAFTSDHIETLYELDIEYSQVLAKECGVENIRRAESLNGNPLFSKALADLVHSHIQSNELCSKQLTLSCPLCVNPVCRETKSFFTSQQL
Numbers without * were called inactive; i = inactive; + = active, no number.

SMILES	FECH inh
CCc1ncc2c(n1)CN(C(=O)c1ccc3c(c1)nnn3C)C2	i
COc1cccc(OC)c1-c1ccc2nc(CO)[nH]c2c1	+
CCc1c(C)nc2ncnn2c1Sc1ccc(NC(=O)c2ccccc2Cl)cc1	i
c1nc2c(c(NCCc3cn[nH]c3)n1)CCNC2	i
CCc1c(C)nc2ncnn2c1Sc1ccc(NC(=O)C2CC2)cc1	i
Cc1ccc(NC(=O)CN2c3ccc(Br)cc3-c3ccccc3S2(=O)=O)cc1	+
Cc1ccc(NC(=O)CNc2nccc(-c3ccc(C)nc3C)n2)c(F)c1	i
CC(C)OC(C)c1nnc(SCC(=O)O)n1-c1cccnc1 (stereo not given)	i
Cc1ccc(-c2cc(C(=O)Nc3ccc(S(N)(=O)=O)cc3)no2)cc1C	+
CCc1c(C)nc2ncnn2c1Sc1ccc(NS(=O)(=O)c2ccc(C)c(C)c2)cc1	i
Cc1ccc(C2=CC(c3ccc(C)cc3)n3nc(NC(=O)c4cccc(Cl)c4)nc3N2)cc1 (stereo not given)	+
Cc1cc(C)c(S(=O)(=O)NCCn2c(C(F)(F)F)nc3cccnc32)c(C)c1	i
COc1ccc(Nc2cc(C(C)C)nc3nc(-c4cccnc4)nn23)c(OC)c1	i
O=C(CCCn1nnc(-c2ccc(F)cc2)n1)Nc1cnc2n1CCCC2	i
Cc1ccccc1S(=O)(=O)Nc1cnc(N(C)Cc2ccccc2)c(C(=O)O)c1	i
O=C(NC(c1ccccc1)c1ccccc1)c1nc[nH]c1C(=O)NCc1ccccn1	+
CC(=O)NCCC1=CCN(CC(=O)Nc2ccc(C)cc2)CC1	i
CC(C)(C)c1ccc(-c2nc3nc(CNc4ccc(Cl)cc4)cc(=O)n3[nH]2)cc1	i
C=CCOc1cccc(NC(=O)CN2c3ccc(Br)cc3-c3ccccc3S2(=O)=O)c1	i
COc1ccccc1CNS(=O)(=O)c1cc(C(=O)N2CCCCC2)cs1	i
CCCC(=O)N(Cc1nc2nc(C)cc(C)n2n1)c1ccccc1Cl	i
Cc1ccc(N(Cc2nc3nc(C)cc(C)n3n2)C(=O)c2ccco2)cc1	i
Cc1nc(C(C)C)ncc1C(=O)N1CCN(Cc2ccccc2CO)CC1	i
Cc1cc(C(=O)N2C[C@@H](N)C[C@H]2C(=O)NC(C)C)c(-c2ccccc2)o1	i
CCCn1cnc2nc(CSc3ccccc3NC(=O)c3ccc(F)cc3)cc(=O)n21	+
SMILES	FECH inh
CCOc1ccccc1C(=O)Nc1ccccc1SCc1cc(=O)n2c(ncn2C(C)C)n1	i
CCN1C(=O)c2cc(C(=O)NCc3ccccn3)nn2CC1(C)C(=O)NC1CCCC1 (stereo not given)	i
CCC(=O)Nc1ccccc1-c1nnc(SCC(=O)Nc2cccc(C)c2C)[nH]c1=O	i
CC1(C)CC(NC(=O)c2nc[nH]c2C(=O)NCc2ccccn2)CC(C)(C)N1	i
Cc1ccccc1CNC(=O)c1cccn1-c1nnc(N2CCCCC2)s1	i
Cc1ccc(C2=CC(c3ccc(C)cc3)n3nc(NS(=O)(=O)c4ccccc4)nc3N2)cc1 (stereo not given)	+
O=C(CSCc1nc(-c2ccccc2)no1)NCCC1=CCCCC1	i
CCc1ncc2c(n1)CN(C(=O)c1ccc(N3CCCC3=O)cc1)C2	i
CCc1c(C)nc2ncnn2c1Sc1ccccc1NC(=O)Cc1ccc(OC)cc1	+
CCCC(=O)N(Cc1nc2nc(C)cc(C)n2n1)c1ccc(F)cc1	i
Cc1ccn2c(=O)cc(COc3cccc(NC(=O)C(C)C)c3)nc2c1	+
CCN(CCc1nc2ccc(C)cc2[nH]1)C(=O)c1cnn2cc(CCO)cnc12	i
Cc1nc(-c2cccc(NC(=O)Nc3ccc(S(N)(=O)=O)cc3)c2)no1	i
COc1ccc(Nc2nc(N3CCN(CCO)CC3)nc3c2cnn3-c2ccccc2)cc1	i
O=C(Nc1nc2n(n1)C(c1ccccc1)C=C(c1ccc(Cl)cc1)N2)c1ccc(Cl)cc1 (stereo not given)	i
Cn1nc(C(=O)NCc2ccccc2)c2c1CCN(C(=O)c1ccccc1Cl)C2	i
CNC(=O)c1ccc(Cn2c(=O)c3cc(OC)c(OC)cc3n(CC(=O)NC(C)C)c2=O)cc1	i
O=C(CCNC(=O)c1ccccc1F)NCC1(c2ccccc2)CCOCC1	i
COCCCNc1nc(Nc2ccccc2)c2cnn(-c3ccccc3)c2n1	i
Cc1cc(C)n(CCNC(=O)[C@H](N)CC(C)C)c(=O)n1	i
COc1ccc(NC(=O)CSc2cc(N3CCCCC3)ncn2)cc1	i
CCOC(=O)Cn1c(=O)n(-c2ccc(C)c(C)c2)c2nc(-c3ccccc3OC)nc(C(N)=O)c21	i
COc1cc2c(=O)n(Cc3ccc(C(=O)NC4CCCC4)cc3)c(=O)n(CC(N)=O)c2cc1OC	i
O=C(CCc1cccnc1)N1CCn2nc(C(=O)N3CCCC3)cc2C1	i
CCCn1ncc(C(=O)NCCn2nnc3ccccc32)c1C	i
COc1ccc(C(=O)Nc2cccc(OCc3cc(=O)n4ccc(C)cc4n3)c2)cc1	i
CCCCNC(=O)CSCc1nc(-c2ccccc2)no1	i
O=C(CSc1cc(N2CCCCC2)ncn1)Nc1ccc2c(c1)OCCO2	i
O=C(CN1c2ccc(Br)cc2-c2ccccc2S1(=O)=O)NCCN1CCOCC1	i
O=C(CSCc1nc(-c2ccccc2)no1)N1CCc2ccccc21	i

Assay outcomes deposited in PubChem by Corson Lab, School of Medicine, Indiana University.
